Data from article PMC6212790, “How bacterial xenogeneic silencer rok distinguishes foreign from self DNA in its resident genome”.
Whole data set: some 33,000 sequences, median “e-score” near -0.038, cut for the highest 2% near 0.33. Many of the other results were omitted from the sample, so the highest values are more common in it than they were.

target: T1, GST-Rok-C97-191 (Bacillus subtilis subsp. subtilis str. …, UniProt O34857 97-191); assay: protein binding microarray; Rok is a gene silencer of Bacillus subtilis; high values mean tight binding; conditions: protein: recombinant; tags: GST (pTH5325, pDEST15-Magic modified); dsDNA, one strand shown
T1 sequence: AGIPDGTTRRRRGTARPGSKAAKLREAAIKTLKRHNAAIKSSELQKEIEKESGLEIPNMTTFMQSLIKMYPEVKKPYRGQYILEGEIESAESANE
Summary of the method: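 Every oligonucleotide joins a 25-mer constant primer to a 35-mer variable part drawn from a de Bruijn sequence of order 10, so each non-palindromic 8-mer appears at least 32 times and each palindromic 8-mer 16 times. The preference for every 8-mer is reported as a unitless, rank-based enrichment score (E-score). This score spans 0.5 for the most favored 8-mer to −0.5 for the most disfavored.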

Sequence | binding signal [E-score]
AGCCAACC | -0.074
GAACGGGA | -0.108
CGAGCCGA | -0.177
AATCAGAC | -0.0483
AAAGGGTT | -0.0515
ACTATCTA | 0.364
TAGAATCA | 0.222
AGCGCAAG | -0.0906
CTTATTAA | 0.117
CATATATG | 0.306
CAAAGGAG | -0.156
ATAGTTCG | 0.354
ATTAGTAA | 0.303
ACGACCTA | 0.00188
CTGGAACC | -0.0259
AATCCTTA | 0.107
AACTAGTC | 0.0892
AGGGAAAC | -0.0931
AAACTGTT | -0.043
AGCTAGTA | 0.336
ACGTAGAT | 0.219
AAATGTAG | 0.286
ATGTATAG | 0.264
GGATAGTA | 0.142
CACATGCA | 0.206

Sequence | binding signal [E-score]
AAAGTAGT | 0.328
GATGCATA | 0.176
ACCCTTAT | 0.126
AGATATTA | 0.356
AAGTGGTC | -0.168
CTTTTGTA | 0.241
ATGCTCCG | -0.113
CTTTAGGC | -0.0933
AGGTAATA | 0.328
ATTCACTA | 0.174
CGTGCAGC | -0.0438
AGAGTAGG | -0.15
ATATTTAC | 0.375
GTAATAAC | 0.0936
AGTATATC | 0.261
AGAAAACA | 0.0817
ACAGGTTC | -0.0931
ATAGTGTG | 0.0365
TAATGGTA | 0.325
GAAGCCGA | -0.0818
GAACTATA | 0.29
TCCGCTCA | -0.118
GTTATTAA | 0.22
TTTAGAAA | 0.175
CTCTACGA | 0.107

Sequence | binding signal [E-score]
CTTAAAGA | -0.126
AATTTACT | 0.416
TGAAGTAA | 0.132
CCTAGGTA | 0.144
TAATAGTA | 0.423
CTACTAAC | 0.223
AACTACGA | 0.283
CAGACGCA | -0.191
ACTTATAA | 0.338
AATTTCTG | 0.128
TCCGAGCA | 0.113
GGTATATA | 0.406
CACTACCC | -0.0292
GACTAGCA | 0.101
CACTATTA | 0.202
CCAATATA | 0.323
CTTTCTTC | 0.0829
ATTAGATC | 0.0978
GACAAGGC | -0.188
GATATCAA | 0.158
ATACGACC | 0.00262
ACTTCTAC | 0.231
CTAGTAGC | 0.251
TGCCTAAA | -0.0357
AAAATGTG | 0.218

Sequence | binding signal [E-score]
AAGTTTAA | -0.0234
ATTATTCA | 0.199
ACTTTCAT | 0.0835
GATTCTAA | 0.086
TACATCTA | 0.369
GCTATCCA | 0.0235
CACGGGCA | -0.13
TACGTTCA | 0.085
AACTTATA | 0.345
CATTAGTA | 0.26
GTTTTCTA | 0.256
ACCTACCT | 0.154
CAAAATCG | 0.0988
ATACAAAT | 0.337
AATATATG | 0.337
ATAATTGC | 0.26
GCTTCACA | -0.0519
ACATATAG | 0.206
CGTTGTCA | 0.0104
AGTAAATA | 0.425
ATTCTACG | 0.179
ACGTAAGT | -0.0408
GGAGTTGA | -0.137
ATAAGAAG | 0.0784
AACTAATC | 0.129

Sequence | binding signal [E-score]
CCTAAATC | -0.11
AATAATAC | 0.335
ATTTCTCA | 0.126
ACAAGGGC | -0.198
AAGACCGG | -0.0043
AACATGTA | 0.237
ACAGAGAG | -0.125
ATAGTAGC | 0.378
CTCTTAGA | -0.0403
TATCTACA | 0.361
ATATTGTA | 0.363
GGTCTGCA | -0.0588
ATATGTTA | 0.331
TATAATAA | 0.374
ACCAGTAT | 0.196
ATCTACTC | 0.206
ATGTACCA | 0.335
AAGCTACC | 0.362
ACTGAAGT | 0.155
CACGATGA | -0.103
AATAACGA | 0.169
ATCTCTAA | 0.106
GACTAAAA | 0.144
CTCTATTC | -0.103
CGATAGAG | -0.176

Sequence | binding signal [E-score]
CAATGTTA | 0.195
CCTGTCCC | 0.0167
CCTACCAG | 0.0329
AAAACCGA | 0.0507
CGCGATTA | 0.0183
AGCGGCAC | -0.177
GTATAAAC | 0.137
TACTGGCA | 0.0047
AAATAGTG | 0.215
CATACTAA | 0.0976
GGTAGACC | -0.0686
CGGCACTA | 0.0999
ACCTGGCA | -0.0345
AATAAAAC | 0.228
ATGGTATA | 0.353
TGCCGAAA | -0.0675
AATATTCT | 0.347
AGATGTAG | 0.331
CATCATAG | 0.00873
CTGTCCCA | -0.0317
TAGACGAA | -0.0468
ATATTATC | 0.245
AGACAGTA | 0.0933
AGGTAGAC | 0.093
CAGTATAA | 0.213

Sequence | binding signal [E-score]
GCAAACCA | -0.0828
AATATTAT | 0.21
GGCGGCGA | -0.142
ATTGTATA | 0.317
ATTTCTAA | 0.357
ATACTACA | 0.388
CATATCGA | 0.0885
AACATCCT | 0.0847
GGTATACA | 0.15
CTACTATC | 0.344
CTAGTACC | 0.244
AAAGTTTG | -0.0186
GCATCTGA | -0.0514
CGTTTGTA | 0.113
AATTCTAT | 0.286
ATTATTTA | 0.37
ATACTGTG | -0.082
GGACTTTA | -0.19
GACTACAC | -0.000838
GTACATAC | 0.172
AACTATCT | 0.294
AATCTACG | 0.36
AAGTATTA | 0.349
ATATAATA | 0.446
